Laboratory results: PubChem BioAssay
The source made the active and inactive calls. Unless noted, the rule behind the calls is not given here.

What was measured:
[1] = anti-His antibody binders, primary screen, artefact control for SMM control protein annotation, biochemical, small-molecule microarray, 635 nm fluorescence (AID 1128); details: anti-His Alexa647 antibody binding, higher = more signal;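 note: score merges feature fluorescence with signal-to-noise for each printed compound spot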
[2] = tested on: Human papillomavirus type 1a E7 protein (residues 1-88); test: HPV1a E7 small-molecule binders, primary screen, biochemical, small-molecule microarray, residues 1-88, 635 nm (AID 1129); details: small-molecule microarray binding, fluorescence 635 nm; higher = more signal
[3] = biological target: Focal adhesion kinase 1 (Homo sapiens) (UniProt Q05397); test: small-molecule microarray binders of FAK, primary screen, biochemical, 635/667 nm fluorescence, BSA, DTT (AID 1130); details: PTK2 binding, 635 nm fluorescence, higher = more signal;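 note: composite of spot emission at 667 nm and signal to noise over triplicate slides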
[4] = tested on: Fibrinogen (Alexa647-labelled); test: fibrinogen binders on compound microarrays, profiling panel, artefact control for SMM control-protein annotation, biochemical, small-molecule microarray, 635/667 nm fluorescence (AID 1131); details: fibrinogen-A647 binding fluorescence, higher = more signal;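 note: z-score merges 667 nm fluorescence with per-spot signal-to-noise over triplicate slides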
[5] = biological target: Follistatin (Homo sapiens) (UniProt P19883); test: follistatin binders on small-molecule microarrays, primary screen, biochemical, small-molecule microarray, 635/667 nm fluorescence (AID 1132); details: FST binding, 635 nm fluorescence, higher = more signal
[6] = biological target: Fibroblast growth factor 2 (Homo sapiens) (UniProt P09038); test: FGF2 binders on small-molecule microarrays, primary screen, biochemical, small-molecule microarray, 635/667 nm fluorescence (AID 1133); details: small-molecule microarray binding, FGF2, fluorescence 635/667; higher = more signal
[7] = mitochondrial membrane potential change in A549 cells, profiling panel, cell-based, JC-1 fluorescence, basal, 24 h, 100 nL (AID 1138); details: higher = more signal;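 note: A549 lung adenocarcinoma cells under basal conditions with no added stimulus; test concentration not given here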
Lefty1 = Lefty1 binders on small-molecule microarrays, primary screen, biochemical, small-molecule microarray, 635/667 nm fluorescence (AID 1139); details: small-molecule microarray binding, fluorescence 635/667; higher = more signal
[8] = tested on: wheat germ agglutinin (Triticum aestivum), Alexa647-labelled; test: wheat germ agglutinin binders on compound microarrays, profiling panel, artefact control for SMM control-protein annotation, biochemical, small-molecule microarray, 635/667 nm fluorescence (AID 1140); details: WGA-A647 binding, 635 nm fluorescence, higher = more signal;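 note: score merges 667 nm feature emission with signal to noise over triplicate slides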
[9] = biological target: Luciferin 4-monooxygenase (Photinus pyralis) (UniProt P08659); test: firefly luciferase enzyme inhibitors, primary screen, biochemical, luminescence, purified enzyme, 2006 set (AID 1141); details: SteadyGlo luminescence, 30 min, higher = more signal, called active from +8 up or from −8 down;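 note: cell-free assay with purified firefly luciferase at 100 ng per well in PBS; test concentration not given here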
[10] = tested on: Wnt5a (protein binding on small-molecule microarray); test: Wnt5a binders on small-molecule microarray, primary screen, biophysical, 635/667 nm fluorescence (AID 1142); details: 635 nm fluorescence, higher = more signal;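 note: fluorescence read at 667 nm with signal to noise per printed feature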
[11] = cell viability in Huh7 cells, primary screen, cytotoxicity control for HCV replication inhibitor project, CellTiter-Glo luminescence, basal, 48 h (AID 1143); details: Huh7 HCV replicon, higher = more signal, called active from +8 up or from −8 down;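 note: Huh7 hepatoma cells carrying a hepatitis C replication reporter with no stimulus; test concentration not given here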
[12] = P. aeruginosa biofilm formation inhibitors, primary screen, PAO1 strain, BacTiter-Glo luminescence, LB-PBS (AID 1144); details: 12 h, higher = more signal
[13] = CREB reporter modulators without forskolin, primary screen, cell-based, PC12, CRE-LacZ reporter, unstimulated (AID 1145); details: no forskolin, luminescence, 4.5 h, higher = more signal, called active from +8 up or from −8 down
[14] = CREB reporter modulators under forskolin, primary screen, cell-based, PC12, CRE-LacZ reporter, forskolin-stimulated (AID 1146); details: luminescence, 4.5 h, higher = more signal, called active from +8 up or from −8 down;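 note: PC12 cells with 6xCRE LacZ reporter stimulated by forskolin 10 µM; beta-galactosidase reporter signal reflecting CREB driven transcription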
[15] = biological target: Streptavidin (Streptomyces avidinii) (UniProt P22629); test: streptavidin binders on small-molecule microarray, primary screen, artefact control for SMM compound annotation, biophysical, 635/667 nm fluorescence (AID 1147); details: streptavidin binding, higher = more signal;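 note: signal reflects streptavidin binding to arrayed compounds as a control protein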
[16] = small-molecule binders of probe aInhba, primary screen, biochemical, small-molecule microarray, 635/667 nm fluorescence (AID 1148); details: higher = more signal;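 note: score merges 667nm spot fluorescence with signal-to-noise for antibody binding to printed compounds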
Torsin-1A (Homo sapiens) [17] = biological target: Torsin-1A (Homo sapiens) (UniProt O14656); test: torsin A binders from cell lysate, primary screen, small-molecule microarray, wild-type, 635/667 nm (AID 1149); details: COS7 hTOR1A-WT lysate, 635 nm fluorescence, higher = more signal
Torsin-1A (Homo sapiens) [18] = biological target: Torsin-1A (Homo sapiens) (UniProt O14656); test: small-molecule binders of mutant TOR1A in lysate, primary screen, cell lysate, small-molecule microarray, COS7 lysate, 635/667 nm fluorescence (AID 1150); details: COS7 hTOR1A mutant lysate, 635 nm fluorescence, higher = more signal;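 note: score pools 667 nm emission and signal to noise measuring lysate protein binding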
[19] = tested on: Sonic hedgehog protein (Shh); test: small-molecule binders of Shh protein, primary screen, biochemical, small-molecule microarray, 635/667 nm fluorescence (AID 1151); details: small-molecule microarray binding, 635 nm fluorescence; higher = more signal;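 note: Shh protein binding to compounds spotted on small-molecule microarray slides; score combines spot fluorescence intensity with signal-to-noise across triplicate slides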

Luciferin 4-monooxygenase (Photinus pyralis), sequence (P08659 whole entry, looked up): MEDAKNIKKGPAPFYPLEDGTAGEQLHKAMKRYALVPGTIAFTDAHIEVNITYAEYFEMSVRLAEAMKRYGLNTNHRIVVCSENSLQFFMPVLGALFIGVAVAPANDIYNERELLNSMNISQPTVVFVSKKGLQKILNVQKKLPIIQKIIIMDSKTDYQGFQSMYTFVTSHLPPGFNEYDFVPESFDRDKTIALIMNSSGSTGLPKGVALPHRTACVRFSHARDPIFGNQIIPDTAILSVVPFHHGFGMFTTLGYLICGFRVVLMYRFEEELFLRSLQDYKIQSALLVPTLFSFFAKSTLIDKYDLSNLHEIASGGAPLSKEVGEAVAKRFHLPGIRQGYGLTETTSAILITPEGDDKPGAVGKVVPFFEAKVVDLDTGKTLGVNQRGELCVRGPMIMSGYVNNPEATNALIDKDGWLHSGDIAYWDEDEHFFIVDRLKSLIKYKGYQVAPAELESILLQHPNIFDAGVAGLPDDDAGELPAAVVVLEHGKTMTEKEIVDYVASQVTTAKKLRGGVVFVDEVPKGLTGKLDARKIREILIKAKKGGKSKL
Torsin-1A (Homo sapiens), sequence (O14656 whole entry, looked up): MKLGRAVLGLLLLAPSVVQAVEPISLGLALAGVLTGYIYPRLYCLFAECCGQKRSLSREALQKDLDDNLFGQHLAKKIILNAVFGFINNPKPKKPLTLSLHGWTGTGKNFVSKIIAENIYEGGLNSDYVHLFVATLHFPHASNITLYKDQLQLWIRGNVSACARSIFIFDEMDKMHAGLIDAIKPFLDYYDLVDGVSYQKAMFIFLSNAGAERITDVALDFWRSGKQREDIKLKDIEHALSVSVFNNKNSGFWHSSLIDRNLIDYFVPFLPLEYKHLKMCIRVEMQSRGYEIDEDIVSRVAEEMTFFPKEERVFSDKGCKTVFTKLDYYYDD
Focal adhesion kinase 1 (Homo sapiens), sequence (Q05397 whole entry, looked up): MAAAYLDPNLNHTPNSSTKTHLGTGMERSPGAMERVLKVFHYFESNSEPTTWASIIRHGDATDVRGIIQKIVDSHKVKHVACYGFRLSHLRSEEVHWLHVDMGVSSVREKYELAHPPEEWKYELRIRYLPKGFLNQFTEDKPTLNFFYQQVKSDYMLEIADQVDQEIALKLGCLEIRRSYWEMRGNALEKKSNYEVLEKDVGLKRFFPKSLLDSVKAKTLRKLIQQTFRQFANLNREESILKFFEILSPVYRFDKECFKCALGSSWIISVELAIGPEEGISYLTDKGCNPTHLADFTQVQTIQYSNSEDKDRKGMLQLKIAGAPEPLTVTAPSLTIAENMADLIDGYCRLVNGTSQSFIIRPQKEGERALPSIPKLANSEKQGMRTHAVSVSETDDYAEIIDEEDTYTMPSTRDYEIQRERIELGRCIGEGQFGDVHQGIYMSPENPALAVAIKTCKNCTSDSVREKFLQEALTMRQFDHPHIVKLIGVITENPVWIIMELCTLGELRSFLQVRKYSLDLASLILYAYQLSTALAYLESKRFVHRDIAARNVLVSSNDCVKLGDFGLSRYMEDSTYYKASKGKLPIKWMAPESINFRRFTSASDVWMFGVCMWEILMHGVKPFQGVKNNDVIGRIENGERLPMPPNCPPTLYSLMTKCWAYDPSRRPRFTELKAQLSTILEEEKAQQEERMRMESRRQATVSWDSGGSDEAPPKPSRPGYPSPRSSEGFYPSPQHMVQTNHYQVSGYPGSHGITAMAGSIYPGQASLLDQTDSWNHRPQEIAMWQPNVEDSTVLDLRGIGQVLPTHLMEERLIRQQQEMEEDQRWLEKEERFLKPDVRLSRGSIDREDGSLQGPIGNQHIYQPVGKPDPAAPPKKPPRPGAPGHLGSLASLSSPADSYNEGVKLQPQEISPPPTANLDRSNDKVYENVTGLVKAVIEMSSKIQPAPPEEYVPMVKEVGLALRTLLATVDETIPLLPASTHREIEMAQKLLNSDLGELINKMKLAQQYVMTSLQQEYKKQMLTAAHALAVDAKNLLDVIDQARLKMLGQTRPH
Follistatin (Homo sapiens), sequence (P19883 whole entry, looked up): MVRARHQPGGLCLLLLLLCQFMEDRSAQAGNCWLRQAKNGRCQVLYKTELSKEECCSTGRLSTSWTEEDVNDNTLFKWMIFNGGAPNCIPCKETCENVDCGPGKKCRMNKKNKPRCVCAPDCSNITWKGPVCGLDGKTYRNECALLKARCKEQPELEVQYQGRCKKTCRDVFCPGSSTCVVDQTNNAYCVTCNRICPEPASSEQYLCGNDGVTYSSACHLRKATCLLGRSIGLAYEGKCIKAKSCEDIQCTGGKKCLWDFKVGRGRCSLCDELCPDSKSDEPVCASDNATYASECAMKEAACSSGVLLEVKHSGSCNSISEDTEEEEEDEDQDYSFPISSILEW
Streptavidin (Streptomyces avidinii), sequence (P22629 whole entry, looked up): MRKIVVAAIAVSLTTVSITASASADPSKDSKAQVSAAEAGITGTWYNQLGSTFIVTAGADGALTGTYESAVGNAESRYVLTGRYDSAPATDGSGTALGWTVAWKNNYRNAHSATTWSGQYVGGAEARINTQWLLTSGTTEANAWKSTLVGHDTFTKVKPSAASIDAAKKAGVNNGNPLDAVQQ
Fibroblast growth factor 2 (Homo sapiens), sequence (P09038 whole entry, looked up): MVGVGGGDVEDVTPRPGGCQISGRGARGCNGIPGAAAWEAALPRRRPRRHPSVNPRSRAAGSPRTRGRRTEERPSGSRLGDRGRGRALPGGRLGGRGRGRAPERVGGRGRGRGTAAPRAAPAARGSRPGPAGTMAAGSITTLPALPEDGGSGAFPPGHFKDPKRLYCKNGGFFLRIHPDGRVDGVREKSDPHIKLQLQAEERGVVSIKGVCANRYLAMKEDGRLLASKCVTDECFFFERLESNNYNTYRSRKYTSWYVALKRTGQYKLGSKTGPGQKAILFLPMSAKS

Row | SMILES | composite z-score [1] | composite z-score [2] | composite z-score [3] | composite z-score [4] | composite z-score [5] | composite z-score [6] | z-score [7] | composite z-score (Lefty1) | composite z-score [8] | z-score [9] | composite z-score [10] | z-score [11] | z-score [12] | z-score [13] | z-score [14] | composite z-score [15] | composite z-score [16] | composite z-score (Torsin-1A (Homo sapiens) [17]) | composite z-score (Torsin-1A (Homo sapiens) [18]) | composite z-score [19]
1 | CCCC[C@H]1OB(O)C[C@H]2C1=C(C)C[C@H]1C(=O)C=CC(=O)[C@H]12 | 0.306 | 0.615 | -0.244 | 0.483 | 0.828 | 0.642 | -0.353 | 1.16 | -0.0126 | -2.94 (inactive) | -0.0289 | -1.52 (inactive) | 0.244 (inactive) | 19.6 (active) | 14.8 (active) | 0.146 | -0.0292 | 0.935 | 0.527 | 1.71
2 | CC(C)=CCN(C(=O)C#Cc1ccccc1)[C@H](CO)c1ccccc1 | 0.326 | 0.419 | -0.0317 | 0.237 | 0.653 | 0.766 | -0.842 | 0.743 | 0.146 | 0.265 (inactive) | -0.0314 | -8.76 (active) | 1.15 (inactive) | 14.3 (active) | -4.52 (inactive) | -0.131 | -0.15 | 0.423 | -0.0045 | 0.708
3 | CC(C)CNC(=O)[C@@H]1c2ccccc2C(=O)N(C2Cc3ccccc3C2)[C@H]1c1ccc(CO)cc1 | 0.245 | 0.516 | -0.587 | 0.182 | 0.348 | 0.579 | 3.56 | -0.499 | -0.19 | -0.843 (inactive) | -0.0027 | -0.13 (inactive) | 0.92 (inactive) | 0.118 (inactive) | -0.748 (inactive) | -0.861 | -0.106 | -1.03 | 0.0877 | 0.436
4 | [N-]=[N+]=NCc1ccccc1C[C@]1(C(=O)NCc2ccccc2)N=C(c2ccc(OCCCO)cc2)O[C@H]1c1ccccc1CN=[N+]=[N-] | 1.75 | 0.986 | 0.586 | 0.91 | 0.821 | -0.31 | 0.064 | -0.503 | 0.328 | -1.16 (inactive) | 0.477 | -4.58 (inactive) | -0.333 (inactive) | 1.27 (inactive) | -1.73 (inactive) | 0.208 | 0.237 | 0.135 | 0.623 | -0.603
5 | COC(=O)C(CC#Cc1ccc2c(c1)[C@]1(C(=O)N2)[C@H](c2ccc(O)cc2)N2[C@H](c3ccccc3)[C@H](c3ccccc3)OC(=O)[C@H]2[C@@H]1C(=O)N1CCc2cc(OC)c(OC)cc2C1)C(=O)OC | 1.54 | 0.953 | -0.0453 | 0.742 | 1.36 | 1.17 | -0.654 | 1.54 | 0.384 | -0.0494 (inactive) | 0.294 | -0.26 (inactive) | 0.786 (inactive) | 0.918 (inactive) | 0.351 (inactive) | 0.455 | -0.101 | 0.966 | 0.48 | 1.31
